What all share (assay): NCI-60 one-dose screen, 48 h (100 = growth as untreated, 0 = no growth, -100 = all killed)
Details in all cases: 10 µM unless noted

Assay [1] deals with SR leukemia.
Assay [2] deals with RPMI-8226 leukemia.
Assay [3] concerns OVCAR-8 ovarian.
Assay [4] concerns OVCAR-5 ovarian.
The subject of assay [5] is OVCAR-4 ovarian.
The test system of assay [6] is SK-OV-3 ovarian.
In assay [7] the test system is IGROV1 ovarian.
In assay [8] the test system is HS 578T breast.
For assay [9], the system named is NCI/ADR-RES ovarian.
The subject of assay [10] is T-47D breast.
For assay [11], the system named is BT-549 breast.
The subject of assay [12] is MDA-MB-435 melanoma.
Assay [13] has as its system SW-620 colon.
In assay [14] the test system is MCF7 breast.
The test system of assay [15] is HCT-116 colon.
The test system of assay [16] is HCC-2998 colon.
Assay [17] deals with KM12 colon.

Compounds without any hit were thinned out: in the full panel of roughly 83,000, 20% have a hit.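 Cells were grown in 96-well plates and exposed to the test compound at a single concentration for 48 hours; results are reported as percent growth, with values below 10 considered active.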 Values without a mark were called inactive. Activity calls are given as the source filed them.

For the molecule `CC(C)SC1=NC(=C(C(=N1)NC2=ClC=CC=C2)C#N)C3=CC=CC=C3`, the growth in assay [1] was 69.3%; in assay [2], 88.2%; in assay [3], 46.8%; in [4] it was 80.3%; in assay [5], -4.9% (active); in [6], 88.5%. The growth in assay [7] is -5.3% (active); in assay [8] it was 65.4%; in [9], 52.7%; in assay [10], 55%; in [11], 110%; in assay [12], 62.3%. Besides, the growth in [13] was 50.5%; in assay [14] it was 39.9%; in assay [15], 27.9%; in assay [16], 84.1%; in [17] it was 79.3%.
As for `CCN1CCN(c2cc(C(=O)Nc3nc4ccc(Oc5ccnc(C(=O)NC)c5)cc4s3)cc(C(F)(F)F)c2)CC1`, the growth in [1] was -3.58% (active); in assay [2], 33%; in [3], 92.4%; in assay [4], 101%; in assay [5], 67.9%; in [6] it was 109%. In addition, the growth in assay [7] is 95.8%; in assay [8], 93.1%; in assay [9] it was 99.6%; in assay [10], 72%; in assay [11], 149%; in [12] it was 68.6%. The growth in [13] was 77.5%; in [14], 51.9%; in assay [15], 57.9%; in assay [16], 90.3%; in assay [17], 56.9%.
With `CS(=O)c1nccc(-c2c(-c3ccc(F)c(OCc4ccc(F)cc4)c3)nc3sccn23)n1` (stereo not drawn), the growth in [1] was -22.2% (active); in assay [2], 20.2%; in assay [3] it was 89.1%; in assay [4], 100%; in assay [5], 101%; in assay [6] it was 115%. Besides, the growth is 17.7% in assay [7]; 98.4% in [8]; 107% in assay [9]; -37.3% (active) in assay [10]; 102% in [11]; 100% in assay [12]. Further, the growth in assay [13] was 73%; in [14], -50.1% (active); in [15], 19.7%; in [16], 10.2%; in [17], 54.5%.
For the molecule `C=CCn1c(SCC(=O)c2ccc(OC)cc2)nnc1-c1ccc(OC)cc1`, the growth was 96.1% in [1]; 98.4% in assay [2]; 99.9% in assay [3]; 96.7% in [4]; 98% in [5]; 105% in assay [6]. Besides, the growth in assay [7] is 103%; in assay [8], 103%; in assay [9], 94.9%; in [10], 105%; in assay [11], 95.9%; in [12], 97.8%. Besides, the growth in assay [13] is 106%; in assay [14] it was 96%; in assay [15], 96.1%; in assay [16], 109%; in assay [17], 97.7%.
`CC(C)=CCC[C@](C)(O)[C@H]1CC[C@]2(C)[C@@H]1CC[C@@H]1[C@@]3(C)CCC(NC(=O)c4ccccc4C(=O)O)C(C)(C)[C@@H]3CC[C@]12C` (stereo partly drawn): the growth in [1] was 86.9%; in assay [2], 90.9%; in assay [3], 96.3%; in assay [4], 94.9%; in [5] it was 105%; in assay [6], 104%. Also, the growth was 102% in [7]; 89.2% in [8]; 98.3% in assay [9]; 79.4% in [10]; 113% in assay [11]; 51.2% in [12]. The growth in assay [13] was 91%; in assay [14] it was 73%; in [15], 86.9%; in assay [16], 96.5%; in assay [17], 87.9%.
As to `N#Cc1c(-c2ccccc2)cc(-c2c[nH]c3ccccc23)nc1-c1c[nH]c2ccccc12`, the growth is 96.7% in assay [1]; 101% in assay [2]; 98.7% in [3]; 103% in assay [4]; 104% in assay [5]; 93.3% in [6]. Further, the growth is 82.1% in [7]; 93.4% in assay [8]; 98.3% in assay [9]; 86.7% in assay [10]; 94.7% in [11]; 103% in assay [12]. The growth is 102% in [13]; 95% in [14]; 103% in assay [15]; 93.6% in assay [16]; 103% in [17].
As to `COc1ccc(C2C(C#N)=C(N)Oc3c2sc2ccc(C)cc32)cc1` (stereo not drawn), the growth in assay [1] is 25.7%; in [2], 36.5%; in assay [3] it was 56%; in assay [4], 51.4%; in assay [5], 63%; in assay [6], 41.2%. Further, the growth is 39.8% in [7]; 3.28% (active) in assay [8]; 23.6% in assay [9]; 32.7% in assay [10]; 26.8% in assay [11]; -26.4% (active) in assay [12]. Also, the growth in assay [13] was 13.9%; in assay [14], 19.2%; in [15], 22.1%; in assay [16], 53.2%; in assay [17], 24.2%.
With `Cc1ccc(Cc2cnc(NC(=O)/C(C#N)=C/c3ccc(-c4ccc(Cl)cc4)o3)s2)cc1`, the growth in assay [1] is 85.9%; in assay [2], 94.3%; in assay [3], 97.9%; in [4], 100%; in assay [5], 94.6%; in [6], 90.9%. For the same molecule, the growth is 86.8% in assay [7]; 102% in [8]; 92.8% in assay [9]; 64.7% in assay [10]; 96.7% in assay [11]; 94.4% in [12]. In addition, the growth in assay [13] is 93.9%; in [14], 81.8%; in assay [15], 88.9%; in assay [16], 103%; in [17], 90.4%.
As for `COc1cc2oc(-c3cccc(NC(=O)c4cc(NC(=O)[C@H](C)NC(=O)OC(C)(C)C)ccc4C)c3)cc(=O)c2c(OC)c1OC`, the growth was 25.1% in assay [1]; 45% in assay [2]; 42.6% in [3]; 110% in [4]; 63.9% in assay [5]; 115% in [6]. For the same molecule, the growth in assay [7] was 60.6%; in [8] it was 38.2%; in [9], 87.3%; in [10] it was 28.2%; in [11] it was 84.9%; in [12], 90%. In addition, the growth in [13] was 92.9%; in [14], 67%; in assay [15], 58%; in [16] it was 78.6%; in assay [17] it was 71.1%.

The values are drawn from PubChem BioAssay (NCI).
